According to PubChem BioAssay (NCI):
About 83,000 compounds went through this panel and 20% of them were active in at least one assay; those are over-represented in the sample as a whole.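 Negative percent growth values reflect cell death: -40 means 40% of the cells present at the start died, and -100 means all died.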 Active and inactive are the calls of the source. The calls were made as follows: active = growth percent below 10; inactive = the rest.

Tests used:
Experiment in all cases: NCI-60 one-dose screen, 48 h (100 = growth as untreated, 0 = no growth, -100 = all killed)
Settings in all cases: 10 µM
[1] = system: DU-145 prostate
[2] = system: K-562 leukemia
[3] = system: MALME-3M melanoma
[4] = system: MDA-MB-231 breast
[5] = system: RXF 393 renal
[6] = system: SF-268 CNS
[7] = system: SF-295 CNS
[8] = system: SF-539 CNS
[9] = system: M14 melanoma
[10] = system: HCT-15 colon
[11] = system: HT29 colon
[12] = system: SNB-75 CNS
[13] = system: SNB-19 CNS
[14] = system: PC-3 prostate
[15] = system: SK-MEL-5 melanoma
[16] = system: UACC-62 melanoma
[17] = system: LOX IMVI melanoma
[18] = system: SK-MEL-28 melanoma
[19] = system: UACC-257 melanoma
[20] = system: U251 CNS

Measured: growth

Cc1ccc(/C=C/C(=O)C(=O)/C=C/c2ccc(C)cc2)cc1
inactive: [1] 112% | [2] 95.2% | [3] 96.8% | [4] 106% | [5] 117% | [6] 108% | [7] 101% | [8] 96.2% | [9] 95.2% | [10] 95.5% | [11] 91.4% | [12] 90.4% | [13] 103% | [14] 92.2% | [15] 106% | [16] 96.7% | [17] 89.3% | [18] 108%

CC(C)(C)c1ccc(S(=O)(=O)N[C@H]2CC[C@H]3[C@@H]4CCc5cc(O)c([N+](=O)[O-])cc5[C@H]4CC[C@]23C)cc1
inactive: [1] 67.4% | [2] 70.1% | [3] 67.1% | [4] 35.7% | [5] 42.5% | [6] 72.6% | [8] 81.5% | [19] 77.7% | [9] 78.5% | [10] 87.9% | [11] 70% | [14] 47.4% | [15] 83.5% | [16] 84.2% | [18] 77%
active: [12] 5.54%

COCCn1cc(-c2nc(-c3cccnc3)cs2)c2cc(F)ccc21
inactive: [1] 90.4% | [2] 95.2% | [3] 99.8% | [4] 92.3% | [5] 99.5% | [6] 90.7% | [7] 95.6% | [8] 80.9% | [9] 96.2% | [10] 76.4% | [11] 72.3% | [12] 94.4% | [13] 97.3% | [20] 90.2% | [15] 82.9% | [16] 89.2% | [17] 90.7% | [18] 97.2%

CCOC(=O)c1sc2ncnc(Nc3ccc4c(cnn4C(=O)Nc4ccc(C)c(Cl)c4)c3)c2c1C
inactive: [1] 102% | [2] 102% | [3] 91.1% | [4] 96.5% | [5] 99.3% | [6] 103% | [7] 102% | [8] 104% | [10] 95.3% | [11] 90% | [12] 110% | [13] 103% | [20] 99.3% | [15] 102% | [16] 99.6% | [17] 96%

Cc1ccc(-c2c3c(N)nc(-c4cccnc4)nc3nc3c2c(C)nn3-c2ccccc2)cc1
inactive: [1] 98.1% | [2] 86.7% | [3] 91.9% | [4] 75.9% | [5] 79% | [6] 80.7% | [7] 96.1% | [8] 45.8% | [9] 97.3% | [10] 84.4% | [11] 77.3% | [13] 99.1% | [14] 69.3% | [15] 76.1% | [16] 82.2% | [17] 80.9% | [18] 68.2%
active: [12] -0.959%

CCOC(=O)c1sc2ncnc(Nc3ccc4c(cnn4C(=O)Nc4ccccc4)c3)c2c1C
inactive: [1] 64.6% | [2] 91.6% | [3] 32.7% | [4] 37.2% | [5] 55.4% | [6] 66.2% | [7] 98.3% | [8] 19.2% | [9] 63.7% | [10] 72.6% | [12] 10.7% | [13] 85.8% | [20] 53% | [15] 31.1% | [16] 59.7% | [17] 36.4% | [18] 72.7%

CC(=O)N[C@H](C(=O)N[C@@H](CCCNC(=N)N)C(=O)N[C@@H](CCCCN)C(=O)N[C@@H](CCCNC(=N)N)C(=O)N[C@]1(C)CCC/C=C\CCC[C@@](C)(C(=O)N[C@@H](CC(C)C)C(=O)N[C@@H](CC(C)C)C(=O)N[C@@H](CCC(N)=O)C(=O)N[C@@H](CCC(=O)O)C(=O)N[C@@H](CCCNC(=N)N)C(=O)N[C@@H](CCC(=O)O)C(=O)N[C@@H](CC(C)C)C(=O)N[C@H](C(=O)N[C@@H](CCC(=O)O)C(N)=O)C(C)C)NC(=O)[C@H](CCCNC(=N)N)NC(=O)[C@H](CC(C)C)NC1=O)C(C)C
inactive: [1] 99.7% | [2] 104% | [3] 137% | [4] 108% | [5] 119% | [6] 101% | [7] 106% | [8] 102% | [10] 109% | [11] 95.3% | [12] 119% | [13] 105% | [20] 100% | [14] 104% | [15] 102% | [16] 105% | [17] 105% | [18] 111%

Cc1cc(SCc2ccccc2)nc(N)n1
active: [3] -0.674%
inactive: [1] 104% | [2] 105% | [4] 107% | [5] 124% | [6] 100% | [7] 102% | [19] 125% | [9] 115% | [10] 104% | [13] 92.1% | [20] 118% | [14] 111% | [15] 117% | [16] 87.5% | [17] 103% | [18] 106%

COc1ccc(C(c2ccc(OCCN(C)C)cc2)c2cc3ccccc3c3ccccc23)cc1 (centres undefined)
inactive: [1] 34.2% | [4] 17.1% | [5] 49.5% | [6] 67.3% | [7] 58% | [8] 66.9% | [12] 86.8% | [20] 16.6% | [14] 60.7% | [15] 58.6%
active: [2] -29.9% | [3] -43.4% | [9] -72.3% | [10] -30.9% | [11] -7.37% | [16] -47.8% | [17] -81% | [18] -77.8%

N#Cc1c(-c2ccc(Cl)cc2)csc1NC(=O)Nc1ccc(Cl)c(C(F)(F)F)c1
inactive: [5] 33.7% | [6] 27.8% | [8] 31.5% | [12] 36.5% | [13] 31.6% | [16] 16.2% | [17] 11.7% | [18] 28.4%
active: [1] 5.84% | [2] 9.03% | [3] -26.7% | [4] 2.12% | [7] -27.2% | [10] 4.52% | [11] 1.62% | [20] 2.57% | [14] 1.89% | [15] -24.2%

O=S(=O)(NCCCNc1nccc(-c2cn(-c3ccccc3)nc2-c2ccc(Cl)c(O)c2)n1)c1ccccc1
inactive: [1] 81.4% | [2] 65% | [3] 125% | [4] 71.6% | [5] 74.2% | [6] 68.5% | [7] 63.2% | [8] 88.9% | [9] 60.7% | [10] 51.3% | [11] 60.5% | [12] 80.5% | [13] 86.1% | [20] 59.4% | [15] 46.1% | [16] 59.1% | [17] 63.1% | [18] 84.5%

O=C1/C(=C/c2cccc(F)c2)Cc2ccccc21
inactive: [1] 113% | [2] 106% | [3] 106% | [4] 112% | [5] 99.4% | [6] 112% | [7] 77.9% | [8] 110% | [9] 98.8% | [10] 93.7% | [11] 94.6% | [12] 89.4% | [13] 98.7% | [14] 90% | [15] 99.4% | [16] 99.2% | [17] 96.7% | [18] 105%

CC(C)(C)c1ccc(S(=O)(=O)N[C@H]2CC[C@H]3[C@@H]4CCc5cc(O)ccc5[C@H]4CC[C@]23C)cc1
inactive: [1] 62.9% | [2] 17% | [3] 25.6% | [4] 33.7% | [5] 12% | [6] 50.9% | [8] 78.7% | [19] 68.7% | [9] 45.8% | [10] 34.7% | [11] 10.2% | [12] 55.4% | [13] 80.6% | [14] 30.6% | [15] 40.4% | [16] 61.2% | [18] 79.1%

C#CCOc1c(OC)cc(C(=O)/C(C)=C/c2cccc(N=[N+]=[N-])c2)cc1OC
inactive: [1] 11.7% | [2] 14.4% | [3] 54.7% | [4] 30.5% | [6] 42.6% | [10] 18.7% | [12] 15.1% | [13] 34.5% | [14] 22.7% | [15] 35.2% | [16] 37.7% | [17] 30.4% | [18] 58.8%
active: [5] -8.56% | [7] 8.17% | [8] -12.5% | [9] 5.53% | [11] 2.11%

C=C/C(C)=C/C[C@]1(C)[C@H](C)[C@@H](OC(=O)CCC)[C@H](O)[C@@]23C(=C[C@H](OC)C[C@@H]12)[C@@H](OC(=O)CCC)O[C@H]3OC(C)=O
active: [3] -63.7% | [4] -62.7% | [5] -89.4% | [6] -8.13% | [7] -59.6% | [8] -74.4% | [9] -45.7% | [10] -67.4% | [11] -66.9% | [12] -84.1% | [15] -88% | [16] -78.3% | [17] -66.4% | [18] -49.8%
inactive: [1] 14.3% | [2] 10.3%

CC(=O)N[C@H](C(=O)N[C@@H](CCCNC(=N)N)C(=O)N[C@@H](CCCCN)C(=O)N[C@@H](CCCNC(=N)N)C(=O)NC(C(=O)N[C@@H](CC(C)C)C(=O)N[C@@H](CCCNC(=N)N)C(=O)N[C@@]1(C)CCC/C=C\CCC[C@@](C)(C(=O)N[C@@H](CCCNC(=N)N)C(=O)N[C@@H](CCC(=O)O)C(=O)N[C@@H](CC(C)C)C(=O)N[C@H](C(=O)N[C@@H](CCC(=O)O)C(N)=O)C(C)C)NC(=O)[C@H](CCC(N)=O)NC(=O)[C@H](CC(C)C)NC(=O)[C@H](CC(C)C)NC1=O)[C@@H](C)O)C(C)C (some centres undefined)
inactive: [10] 16.2% | [11] 26.9% | [17] 33.2%
active: [1] -58.3% | [2] -44.5% | [3] -68.7% | [4] -52.1% | [5] -43.9% | [6] -80.9% | [7] -4.34% | [8] -78% | [9] -61.2% | [12] -16.4% | [20] -35.7% | [14] -75.5% | [15] -83.9% | [16] -68.1% | [18] -37.7%
